Laboratory results published in PubChem BioAssay (NCI).
Compounds without any hit were thinned out: in the full panel of roughly 79,000, 15% have a hit. Calls of active or inactive are those of the source. Cut-off read from the data, not from the text of the source: active = growth inhibition above about 70%; inactive = the rest.

Columns and labels:
[1] = NCI Yeast Anticancer Drug Screen. Data for the rad52 strain (AID 147);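 note: 0% = growth of vehicle-treated control cultures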; details: S. cerevisiae rad52 mutant growth inhibition, stronger effect = higher value
Summary of the method: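 Genetically altered yeast (DNA damage repair defect) treated with compound; inhibition calculated relative to vehicle.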

[2] = NCI Yeast Anticancer Drug Screen. Data for the wt1 strain (AID 149);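 note: 0% = growth of vehicle-treated wt1 cultures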; details: S. cerevisiae wt1 strain (SPY 50644) growth inhibition, stronger effect = higher value
Summary of the method: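 wt1 yeast, compound-treated; % growth inhibition vs vehicle control.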

[3] = NCI Yeast Anticancer Drug Screen. Data for the rad50EPP+ strain (AID 151);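 note: 0% = growth of vehicle-treated control cultures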; details: S. cerevisiae rad50 mutant strain, stronger effect = higher value
Summary of the method: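 Strain rad50EPP+; compound exposure; % growth inhibition vs vehicle.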

[4] = NCI Yeast Anticancer Drug Screen. Data for the mgt1 strain (AID 153); details: S. cerevisiae mgt1 mutant growth inhibition, stronger effect = higher value
Summary of the method: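 Read-out: yeast growth inhibition vs vehicle control. Strain mgt1, drawn from a panel altered in DNA damage repair or cell cycle control.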

[5] = NCI Yeast Anticancer Drug Screen. Data for the rad50 strain (AID 155);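 note: 0% = growth of vehicle-only cultures of the same strain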; details: S. cerevisiae rad50 strain growth inhibition, stronger effect = higher value
Summary of the method: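 Genetically altered yeast (DNA repair pathway); compound treatment; growth inhibition vs vehicle ctrl.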

[6] = NCI Yeast Anticancer Drug Screen. Data for the mec2-1 strain (AID 157); details: S. cerevisiae mec2-1 strain, stronger effect = higher value
Summary of the method: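 Cells of the genetically defined mec2-1 yeast strain are incubated with test compound. Inhibition of growth is calculated against vehicle-treated controls.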

[7] = NCI Yeast Anticancer Drug Screen. Data for the rad14 strain (AID 159);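 note: 0% = growth of vehicle-treated control cultures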; details: S. cerevisiae rad14 strain growth inhibition, stronger effect = higher value
Summary of the method: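 Test compounds were applied to a repair-deficient yeast strain. Its growth was then compared with that of cultures given vehicle alone, and inhibition was expressed relative to those controls.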

[8] = NCI Yeast Anticancer Drug Screen. Data for the sgs1 mgt1 strain (AID 161);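 note: 0% = growth of cultures given vehicle only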; details: S. cerevisiae sgs1 mgt1 strain, stronger effect = higher value
Summary of the method: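 Read-out: growth inhibition vs vehicle controls. Cells: mutant yeast strain deficient in DNA damage repair.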

[9] = NCI Yeast Anticancer Drug Screen. Data for the CLN2oe strain (AID 163);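 note: 0% = growth of vehicle-only control cultures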; details: S. cerevisiae CLN2oe strain, stronger effect = higher value
Summary of the method: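 Strain altered in cell-cycle control, incubated with compound; growth compared to solvent-treated controls.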

[10] = NCI Yeast Anticancer Drug Screen. Data for the cln2 rad14 strain (AID 165);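 note: 0% = growth equal to vehicle treated cultures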; details: S. cerevisiae cln2 rad14 strain, stronger effect = higher value
Summary of the method: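 The screen exposed genetically defined yeast (cln2 rad14) to test compounds and scored growth inhibition relative to vehicle-treated controls.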

[11] = NCI Yeast Anticancer Drug Screen. Data for the bub3 strain (AID 167); details: S. cerevisiae bub3 mutant strain, stronger effect = higher value
Summary of the method: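 Yeast carrying a defined mutation is treated with each compound, and growth is compared with that of vehicle-exposed cells to give inhibition.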

[12] = NCI Yeast Anticancer Drug Screen. Data for the wt2 strain (AID 169);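 note: 0% = growth of vehicle-treated yeast cultures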; details: S. cerevisiae wt2 strain growth inhibition, stronger effect = higher value
Summary of the method: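 Steps: yeast strain treated with compound; growth recorded; inhibition calculated relative to cultures given vehicle alone.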

[13] = NCI Yeast Anticancer Drug Screen. Data for the mlh1 strain (AID 171);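 note: 0% = growth of vehicle-treated control cultures of the same strain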; details: S. cerevisiae mlh1 strain growth inhibition, stronger effect = higher value
Summary of the method: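 Yeast screen: mutant strain plus compound, growth scored against vehicle control wells.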

[14] = NCI Yeast Anticancer Drug Screen. Data for the sgs1 strain (AID 173);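 note: 0% = growth of vehicle-only control cultures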; details: S. cerevisiae sgs1 mutant, stronger effect = higher value
Summary of the method: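 Inhibition of yeast growth served as the measure. The mutant strain was treated with each compound, and growth was normalised to cultures receiving vehicle alone.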

[15] = NCI Yeast Anticancer Drug Screen. Data for the mlh1 rad18 strain (AID 175); details: S. cerevisiae mlh1 rad18 strain growth inhibition, stronger effect = higher value
Summary of the method: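 Compound-treated yeast growth, normalised to vehicle controls. Strain bears defined DNA repair mutations.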

[16] = NCI Yeast Anticancer Drug Screen. Data for the rad18 strain (AID 177); details: S. cerevisiae rad18 mutant growth inhibition, stronger effect = higher value
Summary of the method: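 Inhibition values reflect reduced yeast growth compared with vehicle-treated controls, using a strain engineered with a DNA damage repair defect.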

[17] = at 5.0 µM (retest, dose inferred, filed as 0.5)
[18] = at 50.0 µM (retest, dose inferred, filed as 5.0)

Measured: growth inhibition

CCN(CC)CCNc1ccc(C)c2sc3ccc(O)cc3c(=O)c12
inactive: [1]; at 1.2 µM 60% | [2]; at 1.2 µM -7% | [2]; at 3.7 µM -10% | [2]; at 11.0 µM 8% | [3]; at 1.2 µM 37% | [3]; at 3.7 µM 50% | [4]; at 1.2 µM 7% | [4]; at 3.7 µM 27% | [4]; at 11.0 µM 23% | [5]; [17] 52% | [6]; at 1.2 µM -1% | [6]; at 3.7 µM 17% | [6]; [17] 4% | [6]; at 11.0 µM 36% | [7]; at 1.2 µM 23% | [7]; at 3.7 µM 29% | [7]; at 11.0 µM 34% | [8]; [17] 9% | [9]; at 1.2 µM 39% | [9]; at 3.7 µM 33% | [9]; at 11.0 µM 39% | [10]; [17] 12% | [11]; at 1.2 µM -1% | [11]; at 3.7 µM 10% | [11]; [17] -1% | [11]; at 11.0 µM 16% | [12]; at 1.2 µM -20% | [12]; at 3.7 µM -18% | [12]; at 11.0 µM -17% | [13]; at 1.2 µM 45% | [13]; at 3.7 µM 43% | [13]; at 11.0 µM 29% | [14]; at 1.2 µM 23% | [14]; at 3.7 µM 32% | [14]; at 11.0 µM 43% | [15]; [17] 12% | [16]; at 1.2 µM 6% | [16]; at 3.7 µM 5% | [16]; at 11.0 µM 12%
active: [1]; at 3.7 µM 89% | [1]; at 11.0 µM 94% | [1]; at 33.0 µM 98% | [1]; at 100.0 µM 99% | [2]; at 33.0 µM 79% | [2]; at 100.0 µM 99% | [3]; at 11.0 µM 78% | [3]; at 33.0 µM 84% | [3]; at 100.0 µM 98% | [4]; at 33.0 µM 89% | [4]; at 100.0 µM 99% | [5]; at 1.2 µM 72% | [5]; at 3.7 µM 94% | [5]; at 11.0 µM 96% | [5]; at 33.0 µM 98% | [5]; [18] 98% | [5]; at 50.0 µM 90.3% | [5]; at 100.0 µM 99% | [6]; at 33.0 µM 91% | [6]; [18] 98% | [6]; at 50.0 µM 92% | [6]; at 100.0 µM 99% | [7]; at 33.0 µM 93% | [7]; at 100.0 µM 99% | [8]; [18] 99% | [8]; at 50.0 µM 91.7% | [9]; at 33.0 µM 94% | [9]; at 100.0 µM 99% | [10]; [18] 98% | [10]; at 50.0 µM 90.9% | [11]; at 33.0 µM 91% | [11]; [18] 99% | [11]; at 50.0 µM 91.2% | [11]; at 100.0 µM 99% | [12]; at 33.0 µM 98% | [12]; at 100.0 µM 98% | [13]; at 33.0 µM 86% | [13]; at 100.0 µM 99% | [14]; at 33.0 µM 97% | [14]; at 100.0 µM 99% | [15]; [18] 99% | [15]; at 50.0 µM 91% | [16]; at 33.0 µM 97% | [16]; at 100.0 µM 99%
